Consider 30 molecules from PubChem BioAssay (Tox21).

Inconclusive results are not listed. A number with no mark means an inactive call. Activity calls are given as the source filed them. Calls come from the whole dose curve.
% is set by controls: 0 for no effect and ±100 for the full control effect.

The target of the first assay is Beta-2 adrenergic receptor (Homo sapiens) (UniProt P07550). The experiment in a line: Adrenergic beta2 receptor (ADRB2) small molecule agonists, cell-based qHTS assay (AID 1963593).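 Note: CHO cells stably overexpressing human ADRB2.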 As to conditions: CHO-ADRB2 cells, cAMP HTRF, 30 min; series mostly up to 92.4 µM; activation: at the top concentration. In short, it runs like this: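 CHO cells stably over-expressing ADRB2 were plated overnight at 37C, then dosed with compounds plus a stimulation mix containing 100uM IBMX and 25uM Ro-20-1724 for 0.5hr at room temperature. cAMP was measured by HTRF competition, 1hr.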
Chain of Beta-2 adrenergic receptor (Homo sapiens) (P07550 whole entry, looked up): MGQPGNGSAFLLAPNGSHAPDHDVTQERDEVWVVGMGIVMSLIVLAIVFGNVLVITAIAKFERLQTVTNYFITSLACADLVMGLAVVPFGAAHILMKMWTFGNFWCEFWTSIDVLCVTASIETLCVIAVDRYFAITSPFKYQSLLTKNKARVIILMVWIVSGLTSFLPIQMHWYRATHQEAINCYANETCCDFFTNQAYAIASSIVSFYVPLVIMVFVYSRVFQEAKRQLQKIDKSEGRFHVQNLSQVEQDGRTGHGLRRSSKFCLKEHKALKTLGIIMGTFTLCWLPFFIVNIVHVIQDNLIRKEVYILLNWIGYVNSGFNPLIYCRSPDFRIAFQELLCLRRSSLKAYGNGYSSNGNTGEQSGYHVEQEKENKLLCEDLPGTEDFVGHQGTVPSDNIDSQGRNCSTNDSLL
Consider `C=CC(=O)OCC`, for which the “activation” value was 0.0358%.
In the case of `O=C(CBr)Nc1ccc(Cl)cc1C(=O)c1ccccc1F`, the “activation” value is 13.3% [at 42.5 µM].
Consider `[O-][Cl+3]([O-])([O-])O`, for which the “activation” value is 0.705%.
Regarding `CCn1cc[n+](C)c1` (tested in a mixture with another compound), the “activation” value is 16.9%.
For the molecule `C=CCC1(C(C)CC)C(=O)NC(=O)NC1=O` (stereo not given), the “activation” value is 15.2% [at 42.5 µM].
The same measure, in the same setting: with `CCNP(=S)(OC)O/C(C)=C/C(=O)OC(C)C` (stereo not given) the figure was 9.88%; with `CCOC(=O)CCN(SN(C)C(=O)Oc1cccc2c1OC(C)(C)C2)C(C)C`, 11.8%; with `C[C@H](CN1CCOCC1)C(C(=O)N1CCCC1)(c1ccccc1)c1ccccc1`, -0.757%.
On to `C#CC(C)(C)O`, for which the “activation” value is -13.6%.
The same measure, in the same setting: with `CNC(=O)O/N=C(\C)C(C)S(C)(=O)=O` (stereo not given) the figure was 4.62% [at 872 µM].
For `CCOC(=O)c1cn2nc(OP(=S)(OCC)OCC)cc2nc1C`, the “activation” value was -9.38%.
Turning to `CCC1(c2ccccc2)C(=O)N(COC)C(=O)N(COC)C1=O`, the “activation” value is 1.64% [at 42.5 µM].
As for `CCS(=O)(=O)CCSP(=O)(OC)OC`, the “activation” value is -2.36%.
Turning to `O=C(NC(O)C(Cl)(Cl)Cl)NC(O)C(Cl)(Cl)Cl` (stereo not given), the “activation” value is 4.88% [at 42.5 µM].
As for `CNC(=O)Oc1cccc(N=CN(C)C)c1`, the “activation” value was -2.45%.
Regarding `ClCc1ccccc1Cl`, the “activation” value was 7.13%.
On to `CCOP(=S)(OCC)Oc1nc(Cl)n(C(C)C)n1`, for which the “activation” value is 2.85%.
With `CCOP(=S)(OCC)Oc1ccc(Cl)cc1Cl`, the “activation” value was 1.17%.
For `CC(C)O.CC(C)O.OCCN(CCO)CCO.OCCN(CCO)CCO.[Ti]`, the “activation” value was 13.2%.
Turning to `CNC(=O)O/N=C(/CSC)C(C)(C)C`, the “activation” value was -2.14%.
As for `CNC(=O)Oc1ccccc1C(C)C`, the “activation” value was 6.39%.

For another assay, the target named is D(2) dopamine receptor (Homo sapiens) (UniProt P14416). Description: Dopamine D2 receptor (DRD2) small molecule agonists, cell-based qHTS assay (AID 1963594). Note: nearly all actives have a fitted effect of over 35% in size. Note: potency is the fitted concentration of half-maximal effect. As to conditions: HEK293-DRD2 cAMP HTRF, agonist mode, 30 min; series mostly up to 92.4 µM; activation: at the top concentration. The method in brief: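 HEK293 cells stably expressing DRD2 were cultured 24 h at 37 C, then given Ro20-1724 (0.1 mM final) and compounds for 10 min at room temperature. NKH477 (200nM) was then added for 30 min. cAMP was read by HTRF.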
Chain of D(2) dopamine receptor (Homo sapiens) (P14416 whole entry, looked up): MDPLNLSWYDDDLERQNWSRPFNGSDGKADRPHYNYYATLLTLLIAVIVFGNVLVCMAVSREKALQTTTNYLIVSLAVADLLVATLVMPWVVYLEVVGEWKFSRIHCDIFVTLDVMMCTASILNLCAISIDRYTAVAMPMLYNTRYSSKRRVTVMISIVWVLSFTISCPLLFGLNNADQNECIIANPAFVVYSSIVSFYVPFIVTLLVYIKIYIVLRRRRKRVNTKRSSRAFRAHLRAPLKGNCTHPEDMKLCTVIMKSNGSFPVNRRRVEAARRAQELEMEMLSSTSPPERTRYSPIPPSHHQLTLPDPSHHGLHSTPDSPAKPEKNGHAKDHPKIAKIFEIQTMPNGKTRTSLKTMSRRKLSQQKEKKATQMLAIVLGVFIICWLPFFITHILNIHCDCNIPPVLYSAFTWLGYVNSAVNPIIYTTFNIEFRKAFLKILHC
Regarding `C=CC(=O)OCC`, the “activation” value was 0.0224%.
Consider `O=C(CBr)Nc1ccc(Cl)cc1C(=O)c1ccccc1F`, for which the “activation” value was 4.23% [at 42.5 µM].
The same measure, in the same setting: the same measure for `CC1=NNC(=O)N(/N=C/c2cccnc2)C1`: 13.7%; for `[O-][Cl+3]([O-])([O-])O`: -5.66%; for `CCn1cc[n+](C)c1` (tested in a mixture with another compound): -0.954%.
Consider `C=CCC1(C(C)CC)C(=O)NC(=O)NC1=O` (stereo not given), for which the “activation” value is -1.59% [at 42.5 µM].
As for `CCOP(=O)(SC(C)CC)N1CCSC1=O` (stereo not given), the “activation” value is -13.1%.
Same read-out and setting: with `CCNP(=S)(OC)O/C(C)=C/C(=O)OC(C)C` (stereo not given) the figure was -0.0663%; with `CCOC(=O)CCN(SN(C)C(=O)Oc1cccc2c1OC(C)(C)C2)C(C)C`, -12.2%.
The same measure, in the same setting: with `CN1C2CCC(C)(C)C1CC(OC(=O)C(O)(c1cccs1)c1cccs1)C2` (stereo not given) the figure was -7.76% [at 42.5 µM].
As for `O=C1OC(=O)C2C1C1(Cl)C(Cl)=C(Cl)C2(Cl)C1(Cl)Cl` (stereo not given), the “activation” value is -2.96%.
Regarding `C[C@H](CN1CCOCC1)C(C(=O)N1CCCC1)(c1ccccc1)c1ccccc1`, the “activation” value is -1.62%.
Same read-out and setting: the same measure for `NNCc1ccccc1`: -0.255%; for `ClC(Br)Br`: -1.88%; for `C#CC(C)(C)O`: -1.78%.
Turning to `CNC(=O)O/N=C(\C)C(C)S(C)(=O)=O` (stereo not given), the “activation” value is -3.51% [at 872 µM].
As for `CCOC(=O)c1cn2nc(OP(=S)(OCC)OCC)cc2nc1C`, the “activation” value is -0.0862%.
In the case of `CC(C)(c1ccc(O)c(-c2ccccc2)c1)c1ccc(O)c(-c2ccccc2)c1`, the “activation” value is -4.35%.
For `CCC1(c2ccccc2)C(=O)N(COC)C(=O)N(COC)C1=O`, the Potency is 10.6 µM (active).
Turning to `CCS(=O)(=O)CCSP(=O)(OC)OC`, the “activation” value was 0.458%.
Regarding `c1cc[n+]2c(c1)-c1cccc[n+]1CC2`, the “activation” value is 0.674% [at 42.5 µM].
In the case of `CNC(=O)Oc1cccc(N=CN(C)C)c1`, the “activation” value was -2.08%.
`ClCc1ccccc1Cl`: the “activation” value is -2.91%.
For `CCOP(=S)(OCC)Oc1nc(Cl)n(C(C)C)n1`, the “activation” value was 4.78%.
For `CCOP(=S)(OCC)Oc1ccc(Cl)cc1Cl`, the “activation” value is 1.22%.
On the same count and under the same terms, the same measure for `CC(C)O.CC(C)O.OCCN(CCO)CCO.OCCN(CCO)CCO.[Ti]`: -6.41%.
Regarding `CNC(=O)O/N=C(/CSC)C(C)(C)C`, the “activation” value was 0.591%.
As to `C/C=C/C=O`, the “activation” value was -1.17%.
`CNC(=O)Oc1ccccc1C(C)C`: the “activation” value was -0.224%.
